PLK1 PBD block = qHTS for Inhibitors of PLK1-PDB (polo-like kinase 1 - polo-box domain): Primary Screen | Serine/threonine-protein kinase PLK1 (Homo sapiens), P53350 | Plk1 PBD binding of FITC phosphopeptide, fluorescence polarization | Potency, µM, without a hit: max response, negative = inhibition, hits mostly inhibitors | 2.8% of 360,000 active | AID 720504, 2013; further: potency means the concentration at half of the fitted maximal effect; series mostly up to about 57 µM; on the % scale 0 is the no-effect control and ±100 the full control effect; nearly all actives have a fitted effect of over 65% in size
HP1b chromo inh = HTS for Inhibitors of HP1-beta Chromodomain Interactions with Methylated Histone Tails. Chromobox protein homolog 1 (Homo sapiens), P83916. AlphaScreen HP1-beta / biotin-H3K9me3 peptide binding. Potency, µM (highest dose often 114 µM), for the others: top-dose activity change, negative = inhibition, hits mostly inhibitors. 0.56% of 390,000 active. AID 540317, 2011; further: potency means the concentration at half of the fitted maximal effect; nearly all actives have a fitted effect of over 70% in size
Target sequence (P83916 whole entry, looked up): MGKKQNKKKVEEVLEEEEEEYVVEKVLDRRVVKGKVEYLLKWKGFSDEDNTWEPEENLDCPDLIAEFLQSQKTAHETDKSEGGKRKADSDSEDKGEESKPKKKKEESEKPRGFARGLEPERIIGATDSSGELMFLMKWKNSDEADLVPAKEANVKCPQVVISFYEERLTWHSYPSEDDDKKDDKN
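Compound inhibition of the preformed complex between 50 nM HP1-beta and 50 nM biotinylated H3K9me3 peptide was read by AlphaScreen. Buffer was PBS pH 7.4 with 0.01% Tween-20. Incubations ran 30 min at room temperature, with 10 ug/mL donor/acceptor beads.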
PI5P4Ka inh = qHTS for Inhibitors of phosphatidylinositol 5-phosphate 4-kinase (PI5P4K); Phosphatidylinositol 5-phosphate 4-kinase type-2 alpha (Homo sapiens), P48426; PI5P4Kalpha enzyme, ADP-Glo luminescence, 60 min; stronger effect = lower value; max response, %; 1.2% of 330,000 active; AID 652105, 2013; active means max response of -50% or lower; inconclusive means between -30% and -50%; inactive means -30% or higher; further: value at the top dose of about 77 µM; on the % scale 0 is the no-effect control and ±100 the full control effect
Target sequence (P48426 whole entry, looked up): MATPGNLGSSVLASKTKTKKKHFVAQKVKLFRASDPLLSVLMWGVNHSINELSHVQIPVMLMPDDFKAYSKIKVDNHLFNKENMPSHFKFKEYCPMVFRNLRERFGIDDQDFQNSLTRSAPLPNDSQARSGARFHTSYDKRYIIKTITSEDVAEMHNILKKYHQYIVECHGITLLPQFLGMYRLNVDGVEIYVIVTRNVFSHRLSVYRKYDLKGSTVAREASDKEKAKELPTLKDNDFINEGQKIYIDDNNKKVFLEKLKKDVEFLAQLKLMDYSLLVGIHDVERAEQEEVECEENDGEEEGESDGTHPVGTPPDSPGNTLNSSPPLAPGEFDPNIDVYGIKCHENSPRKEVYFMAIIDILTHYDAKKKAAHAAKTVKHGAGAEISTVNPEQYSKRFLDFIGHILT
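ADP-Glo luminescence end-point read after a 60 min room-temperature kinase reaction of PI5P4Kalpha plus substrate, initiated with ATP at 5 microM final. Buffer: 0.038 M HEPES pH 7.4, EGTA, 0.1% CHAPS, 5% DMSO.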
BAZ2B inh = qHTS Assay for Inhibitors of BAZ2B; AlphaScreen BAZ2B-H3K14Ac peptide displacement; Potency, µM (titrated, usually from 114 µM), inactives show at the highest dose activity change, negative = inhibition, hits mostly inhibitors; 4.4% of 360,000 active; AID 504333, 2011; further: potency means the concentration at half of the fitted maximal effect; on the % scale 0 is the no-effect control and ±100 the full control effect; nearly all actives have a fitted effect of over 60% in size
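BAZ2B (50 nM) with biotin-H3(5-23)K14Ac peptide (50 nM) in PBS pH 7.4, 0.01% Tween-20, preformed 30 min, then compound 30 min at room temperature; top concentration 110uM. AlphaScreen streptavidin donor/nickel chelate acceptor beads (10 ug/mL final), 20 min dark, signal read.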
JMJD2A Tudor inh = qHTS Assay for Inhibitors of JMJD2A-Tudor Domain | Lysine-specific demethylase 4A (Homo sapiens), O75164 | AlphaScreen JMJD2A-Tudor / H3K4me3 peptide binding | Potency, µM (doses to about 114 µM), inactives show at the highest dose activity change, negative = inhibition, usual class: inhibitors | 4.4% of 390,000 active | AID 504339, 2011; further: potency means the concentration at half of the fitted maximal effect; on the % scale 0 is the no-effect control and ±100 the full control effect; nearly all actives have a fitted effect of over 50% in size
G9a block = qHTS Assay for Inhibitors of Histone Lysine Methyltransferase G9a | Histone-lysine N-methyltransferase EHMT2 (Homo sapiens), Q96KQ7 | G9a H3K9 monomethylation, AlphaScreen, 2 h | Potency, µM (highest dose often 102 µM), for inactives: at the top dose activity, negative = inhibition, actives largely listed as inhibitors | 8.8% of 350,000 active | AID 504332, 2011; further: potency means the concentration at half of the fitted maximal effect; on the % scale 0 is the no-effect control and ±100 the full control effect; nearly all actives have a fitted effect of over 75% in size
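Chemiluminescent proximity detection of H3K9 monomethylation, read after 10 min bead incubation in the dark. Reaction: 20 nM G9a, 500 nM biotin-H3K9 peptide, 20 uM SAM cofactor, 2 h, room temperature, following 15 min enzyme-compound preincubation.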
An asterisk follows results filed as active; ? = inconclusive; nt = not tested or not shown; [ ] = another dose, or the depositor's remark. The list is not random: actives were taken first. Their share in the collection is about 12%. Unless noted, the call rests on the fitted dose curve; in most records, active means well fitted curve in the direction sought with a large enough effect; inconclusive means small, poorly fitted or top-dose-only effect, or another doubt; inactive means no such curve, though single readings can be large; an effect the other way counts as inactive or inconclusive.

SMILES | PLK1 PBD block | HP1b chromo inh | PI5P4Ka inh | BAZ2B inh | JMJD2A Tudor inh | G9a block
CCCN(CC(=O)Nc1cccc(Br)c1)CC(=O)Nc1ccc(F)c(F)c1F | -0.4% | 57.9% | 10.5 | 15.1% | -2.8% | 11.2µM*
COc1cc(/C=N/NC(=O)NC2CCCCC2)cc(OC)c1O | -20.2% | -6.5% | -9.0 | -14.4% | -18.5% | 50.1µM*
C[C@@H](C(=O)Nc1nc(-c2ccccn2)cs1)N1C(=O)C2CCCCC2C1=O (some centres not stated) | 16.8µM* | ? | -56.4* | 8.91µM* | 50.1µM* | 1.41µM*
Cc1ccc(O)c(C(=O)/C=C/c2ccc3c(c2)OCCO3)c1 | -8.9% | ? | 15.4 | 28.2µM* | 28.2µM* | 25.1µM*
O=C(NCCO)c1ccc2[nH]c3c(c2c1)CCCC3 | -1.8% | 0.3% | 2.4 | -28.7% | -19.3% | ?
Cc1ccc(S(=O)(=O)NCC(c2ccc(N(C)C)cc2)N2CCc3ccccc32)cc1C (configuration not stated) | nt | -23.8% | nt | 6.31µM* | 7.08µM* | 5.62µM*
COCC(=O)N/N=C\c1ccccc1OC/C=C/c1ccccc1 | -6.8% | 22.5% | -2.1 | -15.5% | -18.1% | 25.4%
Cc1cc(NC(=O)CSc2nnnn2-c2ccc(C)c(C)c2)no1 | -3.8% | 46.6% | -0.5 | 9.9% | 5.6% | nt
Cn1ccnc1SCC(=O)c1ccc([N+](=O)[O-])cc1 | ? | -14.2% | -18.1 | ? | -26.8% | nt
CC(C)C(=O)Nc1ccc(NC(=O)c2ccco2)cn1 | -1.3% | 52.9% | -9.9 | ? | -7.2% | 35.5µM*
Cc1cc2c(cc1S(=O)(=O)Nc1ccc(C(C)C)cc1)OCCN2C | nt | 40.4% | nt | ? | -15.5% | -20.7%[59 µM]
CCOC(=O)N1CCN(C(=O)C2CC(=O)N(c3ccc(C)cc3)C2)CC1 (configuration not stated) | 2.7% | 44.8% | 4.5 | 1.6% | 3.8% | -12.9%[0.501 µM]
Cc1ccccc1S(=O)(=O)N1CCN(S(=O)(=O)c2ccc3c(c2)OCCO3)CC1 | nt | nt | nt | nt | -8.2% | nt
NCCCC[C@@H]1NC(=O)c2cc([N+](=O)[O-])cc(I)c2SC[C@@H](C(N)=O)NC(=O)[C@H](CCC(N)=O)NC1=O | -9.8% | 27.0% | 0.8 | ? | ? | 8.91µM*
Cc1ccc(S(=O)(=O)N2CCN(Cc3cc(Br)ccc3O)CC2)cc1 | nt | 23.6% | nt | -2.4% | -15.4% | -32.1%[59 µM]
COc1c(Cl)cc(Cl)cc1CNCCSc1nnnn1C | nt | 55.6% | nt | -5.1% | -11.9% | 16.2%[59 µM]
O=C(Cc1cccs1)Nc1ccc(-c2nc3ccccc3[nH]2)cc1 | 29.9µM* | 1.2% | -21.7 | -3.2% | -9.9%[11.4 µM] | -27.5%[59 µM]
Cn1nnc(C(O)CN2CCOCC2)n1 (configuration not stated) | -4.8% | 36.1% | -0.6 | -6.6% | 2.9% | 79.4µM*
O=S(=O)(NCC(c1ccco1)S(=O)(=O)c1ccccc1)c1cc(F)ccc1F (configuration not stated) | nt | 62.6% | nt | 3.5% | -1.0% | -0.7%[59 µM]
O=C(c1ccc(C(F)(F)F)cc1)N1CCC(=O)N(C(COCc2ccc(C(F)(F)F)cc2)Cc2ccccc2)CC1 (configuration not stated) | -9.8% | 44.2% | 12.5 | ? | -5.0% | 44.7µM*
C=C(C)[C@@H]1CC[C@]2(C(=O)O)CC[C@]3(C)[C@H](CCC4[C@@]5(C)CC[C@H](O)C(C)(C)[C@@H]5CC[C@]43C)[C@@H]12 (some centres not stated) | nt | nt | nt | nt | nt | 27.0%[59 µM]
COc1ccc(N(C(=O)Cn2nnc3ccccc32)C(C(=O)NCc2ccco2)c2ccc(C)o2)cc1 (configuration not stated) | -0.8% | -16.1% | 4.0 | 44.7µM* | -25.3% | 50.1µM*
CCn1c(=O)c(C(=O)Nn2c(C)nc3ccccc3c2=O)c(O)c2ccccc21 | 2.8% | 36.6% | 6.3 | 50.1µM* | -9.0% | 9.9%[59 µM]
CC(C)(C)OC(=O)N1CCC(c2c(C(=O)Nc3ccc4c(c3)OCO4)cnn2-c2ccc(F)cc2F)CC1 | nt | -11.0% | nt | ? | ? | -41.3%[59 µM]
COc1ccc(S(=O)(=O)NCCS(=O)(=O)N2CCN(c3ccccc3F)CC2)cc1 | nt | 6.4%[57 µM] | nt | 0.2% | -15.0% | 3.7%[59 µM]
SMILES | PLK1 PBD block | HP1b chromo inh | PI5P4Ka inh | BAZ2B inh | JMJD2A Tudor inh | G9a block
Cc1nn(CC(=O)NC2CCCCC2)c(C)c1[N+](=O)[O-] | -7.7% | nt | -6.0 | nt | nt | nt
O=C(CN1CC(=O)Oc2ccccc21)OCC(=O)c1cccc(Br)c1 | -9.7% | 59.0% | -17.6 | 8.91µM* | 39.8µM* | 44.7µM*
CC1CC(NC(=O)CC#N)CC(C)(C)C1 (configuration not stated) | 2.4% | 23.8% | 3.4 | -1.5% | 20.7% | nt
Cc1ccccc1COC(=O)c1ccc(-c2nnn(Cc3ccccc3F)n2)cc1 | nt | 134.9% | nt | 18.3% | -4.9% | 34.5%[59 µM]
CC(C)c1ccc(NC(=O)c2cc(S(=O)(=O)N3CCCCC3)cn2C)cc1 | nt | 21.7%[57 µM] | nt | -1.9% | -18.8% | 3.7%[59 µM]
COc1ccc(N=c2scc(-c3ccc(OC)cc3)n2CCO)cc1 | -13.9% | ? | 4.1 | 31.6µM* | ? | ?
Cc1ccc(NC(=O)CN2C(=O)S/C(=C\c3cc(Cl)c(OCC(=O)O)c(Cl)c3)C2=O)cc1 | 23.8µM* | 20µM* | ? | 39.8µM* | 44.7µM* | 39.8µM*
CCOC(=O)C1=C(C)N=c2s/c(=C\c3ccc(OC(C)=O)c(OCC)c3)c(=O)n2C1/C=C/c1ccccc1 (configuration not stated) | 1.8% | 3.1% | -26.2 | 1.8% | 44.7µM* | -1.0%[59 µM]
Cc1cccc(NC(=O)CSc2nnc3scc(-c4ccccc4)n23)c1 | nt | 14.9% | nt | 0.5% | -4.2% | 5.0%[59 µM]
CC(C)(O)c1ccccc1CC[C@@H](SCC1(CC(=O)O)CC1)c1cccc(/C=C/c2ccc3ccc(Cl)cc3n2)c1 | ? | -5.2% | -3.4 | nt | 79.4µM* | nt
Cn1c(CCNC(=O)c2ccc(Cl)cc2)n[nH]c1=S | -3.3% | 23.1% | 8.7 | -1.4%[57.1 µM] | 10µM* | -26.4%[12.7 µM]
COc1ccc(CCNC(=O)CCCn2c(=O)c3ccccc3n(CC(=O)Nc3ccc(C)cc3Cl)c2=O)cc1OC | nt | 46.6% | nt | ? | -17.4% | 20.4%[59 µM]
COc1ccc(OC)c(NC(=O)c2cc3ccccc3o2)c1 | 3.9% | 26.7% | 5.4 | -15.9% | 12.0% | -45.4%[59 µM]
O=c1cc[nH]c2c(C(F)(F)F)cccc12 | -4.9% | 34.6% | 4.7 | -5.1% | -9.6% | -6.2%[59 µM]

Bioassay records (PubChem)
